{"source": "PubChem BioAssay (Tox21)", "key": {"[1]": {"experiment": "Caspase-3/7 induction in HepG2 cells by small molecules, qHTS assay (AID 1346978); also: nearly all actives have a fitted effect of over 15% in size", "outline": "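Wild-type HepG2 cells, 2,000/well, settled 5 hr at 37 C and 5% CO2, then compound-treated for 17 hr; caspase-3/7 activity read by luminescent Caspase-Glo 3/7 after 30 min at room temperature.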"}, "[2]": {"experiment": "Caspase-3/7 induction in CHO-K1 cells by small molecules, qHTS cell viability counter screen (AID 1346979); also: nearly all actives have a fitted effect of over 35% in size; also: potency is read from the fitted curve at half-maximal effect", "outline": "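Viability readout by fluorescence (CellTiter-Fluor) on wild-type CHO-K1 cells exposed for 16hr at 37C and 5% CO2 to compounds delivered in DMSO; reagent incubated 1hr before reading.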"}, "[3]": {"experiment": "Caspase-3/7 induction in CHO-K1 cells by small molecules, qHTS assay (AID 1346980); also: nearly all actives have a fitted effect of over 15% in size", "outline": "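Wild-type CHO-K1 cells exposed to compounds for 17hr at 37 C, 5% CO2. Caspase-3/7 activity then measured by Caspase-Glo 3/7 luminescence after 30min at room temperature.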"}, "[4]": {"experiment": "Caspase-3/7 induction in HepG2 cells by small molecules, qHTS cell viability counter screen (AID 1346981); also: series mostly up to about 92 µM; nearly all actives have a fitted effect of over 30% in size", "outline": "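The parent HepG2 line is plated at 2,000 cells per well and rested 5 hr before compound pinning from DMSO stocks. Following a 16-hr treatment at 37 C, a fluorogenic live-cell substrate (CellTiter-Fluor) reports viability after 1 hr.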"}, "[5]": {"biological_target": "Cytochrome P450 2D6 (Homo sapiens) (UniProt P10635)", "sequence (P10635 whole entry, looked up)": "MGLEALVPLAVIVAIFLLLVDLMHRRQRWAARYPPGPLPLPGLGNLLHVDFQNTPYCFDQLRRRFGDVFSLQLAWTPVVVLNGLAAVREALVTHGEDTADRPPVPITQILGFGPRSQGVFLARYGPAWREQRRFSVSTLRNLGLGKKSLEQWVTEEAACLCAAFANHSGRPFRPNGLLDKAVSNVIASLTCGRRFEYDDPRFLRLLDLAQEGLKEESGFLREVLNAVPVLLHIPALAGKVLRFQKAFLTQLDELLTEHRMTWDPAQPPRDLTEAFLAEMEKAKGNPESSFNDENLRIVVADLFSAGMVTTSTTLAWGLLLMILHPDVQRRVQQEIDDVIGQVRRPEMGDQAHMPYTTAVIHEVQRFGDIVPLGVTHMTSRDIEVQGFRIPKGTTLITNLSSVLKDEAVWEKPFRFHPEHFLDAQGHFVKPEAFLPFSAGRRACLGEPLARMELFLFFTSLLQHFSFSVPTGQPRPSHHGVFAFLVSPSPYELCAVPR", "experiment": "Cytochrome P450 Family 2 Subfamily D Member 6 (CYP2D6) small molecule antagonists: luciferase reporter qHTS assay (AID 1671196); also: nearly all actives have a fitted effect of over 50% in size; also: potency is read from the fitted curve at half-maximal effect", "outline": "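Quantitative HTS of Tox21 chemicals against CYP2D6 using a luminescent proluciferin substrate. After NADPH addition, 1 h room-temperature reaction; luminescence recorded 20 min post detection reagent.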"}, "[6]": {"biological_target": "Cytochrome P450 2C19 (Homo sapiens) (UniProt P33261)", "sequence (P33261 whole entry, looked up)": "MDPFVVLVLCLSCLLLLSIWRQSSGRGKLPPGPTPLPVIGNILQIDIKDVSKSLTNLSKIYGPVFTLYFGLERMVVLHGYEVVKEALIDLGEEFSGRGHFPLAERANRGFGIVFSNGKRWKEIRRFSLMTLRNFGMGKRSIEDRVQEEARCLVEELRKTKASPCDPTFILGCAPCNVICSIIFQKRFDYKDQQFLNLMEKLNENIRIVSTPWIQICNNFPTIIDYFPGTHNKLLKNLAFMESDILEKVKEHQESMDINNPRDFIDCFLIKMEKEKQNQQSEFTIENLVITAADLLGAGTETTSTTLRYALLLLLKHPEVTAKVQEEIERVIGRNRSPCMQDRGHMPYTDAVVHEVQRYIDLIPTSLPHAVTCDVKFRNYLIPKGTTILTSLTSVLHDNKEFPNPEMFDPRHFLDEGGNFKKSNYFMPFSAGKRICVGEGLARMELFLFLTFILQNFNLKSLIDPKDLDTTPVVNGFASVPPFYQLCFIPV", "experiment": "Cytochrome P450 Family 2 Subfamily C Member 19 (CYP2C19) small molecule antagonists: luciferase reporter qHTS assay (AID 1671197); also: nearly all actives have a fitted effect of over 65% in size; also: potency is read from the fitted curve at half-maximal effect", "outline": "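CYP2C19 P450-Glo, 1536-well qHTS. Cpd + enzyme/proluciferin substrate 10 min RT; + NADPH regen, 37C 1 h; stop with luciferin detection reagent, 20 min RT, luminescence (RLU). Pos ctrl ketoconazole.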"}, "[7]": {"biological_target": "Nuclear receptor subfamily 1 group I member 2 (Homo sapiens) (UniProt O75469)", "sequence (O75469 whole entry, looked up)": "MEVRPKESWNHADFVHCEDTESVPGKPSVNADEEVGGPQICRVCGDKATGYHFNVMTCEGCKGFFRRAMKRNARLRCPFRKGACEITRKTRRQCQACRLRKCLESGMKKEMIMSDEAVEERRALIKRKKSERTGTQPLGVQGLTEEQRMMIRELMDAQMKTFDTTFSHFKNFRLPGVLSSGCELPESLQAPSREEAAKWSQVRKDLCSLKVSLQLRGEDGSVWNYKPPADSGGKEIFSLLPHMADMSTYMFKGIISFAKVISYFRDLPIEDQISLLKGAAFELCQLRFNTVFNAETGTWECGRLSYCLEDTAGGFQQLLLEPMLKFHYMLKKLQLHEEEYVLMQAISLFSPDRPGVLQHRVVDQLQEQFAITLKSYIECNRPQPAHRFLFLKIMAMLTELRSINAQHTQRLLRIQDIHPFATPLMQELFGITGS", "experiment": "Human pregnane X receptor (PXR) small molecule agonists, qHTS assay (AID 1346982); also: nearly all actives have a fitted effect of over 35% in size; also: potency is read from the fitted curve at half-maximal effect", "outline": "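After plating in 5% charcoal-stripped FBS and a 5 hr rest, PXR-Luc HepG2 cells received compounds in DMSO. Following 24 hr at 37 C, ONE-Glo was added and light output read.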"}, "[8]": {"biological_target": "Nuclear receptor subfamily 1 group I member 2 (Rattus norvegicus) (UniProt Q9R1A7)", "sequence (Q9R1A7 whole entry, looked up)": "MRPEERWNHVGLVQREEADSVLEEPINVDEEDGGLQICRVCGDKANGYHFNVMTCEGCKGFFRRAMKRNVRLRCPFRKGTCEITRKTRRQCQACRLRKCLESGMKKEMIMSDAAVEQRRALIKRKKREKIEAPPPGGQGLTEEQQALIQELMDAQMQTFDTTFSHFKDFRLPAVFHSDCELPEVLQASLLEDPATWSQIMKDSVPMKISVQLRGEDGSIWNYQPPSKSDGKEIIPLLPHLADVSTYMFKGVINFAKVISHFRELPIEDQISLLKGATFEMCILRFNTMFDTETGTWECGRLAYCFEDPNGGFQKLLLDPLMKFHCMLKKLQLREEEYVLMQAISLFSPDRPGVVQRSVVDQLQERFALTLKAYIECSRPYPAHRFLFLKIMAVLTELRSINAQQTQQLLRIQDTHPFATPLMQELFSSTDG", "experiment": "Rat pregnane X receptor (rPXR) activation by small molecules, qHTS assay (AID 1346983); also: nearly all actives have a fitted effect of over 20% in size", "conditions": "rPXR luciferase reporter cells, One-Glo luminescence, 24 h; max activation: active compounds read high", "outline": "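Cell-based rPXR activation assay: rPXR cells, 2,000 per well, rested 5hr at 37 C, then exposed to compounds in DMSO for 24 hr at 37 C. Luciferase activity read by One-Glo luminescence after 30 min at room temperature.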"}, "[9]": {"biological_target": "Nuclear receptor subfamily 1 group I member 2 (Homo sapiens) (UniProt O75469)", "experiment": "CYP3A4 induction through human pregnane X receptor (PXR) by small molecules, qHTS assay (AID 1346984); also: nearly all actives have a fitted effect of over 40% in size", "outline": "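Human PXR activation is tracked via CYP3A4 promoter-luciferase in DPX-2 (HepG2) cells. Compounds treat cells for 24hr at 37C, and luminescence is read after One-Glo.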"}, "[10]": {"biological_target": "Nuclear receptor subfamily 1 group I member 2 (Homo sapiens) (UniProt O75469)", "experiment": "Human pregnane X receptor (PXR) activation by small molecules, qHTS assay (AID 1346985); also: nearly all actives have a fitted effect of over 40% in size", "outline": "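DPX-2 cells (HepG2 co-transfected with a PXR response element and a CYP3A4-promoter luciferase construct) were seeded at 2,000 per well, rested 5 hr at 37C, then exposed to DMSO-dissolved compounds for 24 hr. Activation was read as luciferase luminescence.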"}}, "note": "Values without a mark were called inactive. Records with an inconclusive call do not appear. Entries that show only a call come without a potency. Activity calls are given as the source filed them. Calls follow the shape of the dose curve; as a rule, active = well fitted curve in the direction sought with a large enough effect in the repeat runs; inconclusive = weak or mixed curves; inactive = no such curve, though single readings can be large; an effect the other way counts as inactive or inconclusive.", "data": [{"smiles": "COCCCN1CCC(NC(=O)c2cc(Cl)c(N)c3c2OCC3)CC1", "values": [{"measurement": "Potency", "setting": "[1]", "value": "inactive"}, {"measurement": "Potency", "setting": "[2]", "value": "inactive"}, {"measurement": "Potency", "setting": "[3]", "value": "inactive"}, {"measurement": "Potency", "setting": "[4]", "value": "inactive"}, {"measurement": "Potency", "setting": "[5]", "value": "3.89 µM (active)"}]}, {"smiles": "O=[N+]([O-])c1cccc(S(=O)(=O)O)c1", "values": [{"measurement": "Potency", "setting": "[1]", "value": "inactive"}, {"measurement": "Potency", "setting": "[2]", "value": "inactive"}, {"measurement": "Potency", "setting": "[3]", "value": "inactive"}, {"measurement": "Potency", "setting": "[4]", "value": "inactive"}, {"measurement": "Potency", "setting": "[5]", "value": "7.21 µM (active)"}, {"measurement": "Potency", "setting": "[6]", "value": "32.2 µM (active)"}]}, {"smiles": "C[C@@H](c1ncncc1F)C(O)(Cn1cncn1)c1ccc(F)cc1F", "note": "(stereo partly specified)", "values": [{"measurement": "Potency", "setting": "[1]", "value": "inactive"}, {"measurement": "Potency", "setting": "[2]", "value": "inactive"}, {"measurement": "Potency", "setting": "[3]", "value": "inactive"}, {"measurement": "Potency", "setting": "[4]", "value": "inactive"}, {"measurement": "Potency", "setting": "[5]", "value": "inactive"}]}, {"smiles": "CCCCCCCCCCCC(=O)OC[C@@H](O)[C@H]1OC[C@H](OCCO)[C@H]1OCCO", "values": [{"measurement": "Potency", "setting": "[1]", "value": "inactive"}, {"measurement": "Potency", "setting": "[2]", "value": "inactive"}, {"measurement": "Potency", "setting": "[3]", "value": "inactive"}, {"measurement": "Potency", "setting": "[4]", "value": "inactive"}, {"measurement": "Potency", "setting": "[5]", "value": "inactive"}, {"measurement": "Potency", "setting": "[6]", "value": "inactive"}]}, {"smiles": "C=C1C(=C/C=C2\\CCC[C@]3(C)[C@@H]([C@H](C)/C=C/[C@@H](O)C4CC4)CC[C@@H]23)C[C@@H](O)C[C@@H]1O", "values": [{"measurement": "Potency", "setting": "[1]", "value": "inactive"}, {"measurement": "Potency", "setting": "[2]", "value": "18.8 µM (active)"}, {"measurement": "Potency", "setting": "[3]", "value": "inactive"}, {"measurement": "Potency", "setting": "[7]", "value": "16.8 µM (active)"}, {"measurement": "max activation", "setting": "[8]", "value": 5.08, "unit": "%"}, {"measurement": "Potency", "setting": "[9]", "value": "inactive"}, {"measurement": "Potency", "setting": "[10]", "value": "inactive"}, {"measurement": "Potency", "setting": "[6]", "value": "7.76 µM (active)"}]}, {"smiles": "O=C1CCCCCCCCCCCC(=O)OCCO1", "values": [{"measurement": "Potency", "setting": "[1]", "value": "inactive"}, {"measurement": "Potency", "setting": "[2]", "value": "inactive"}, {"measurement": "Potency", "setting": "[3]", "value": "inactive"}, {"measurement": "Potency", "setting": "[4]", "value": "inactive"}, {"measurement": "Potency", "setting": "[7]", "value": "inactive"}, {"measurement": "Potency", "setting": "[6]", "value": "71 µM (active)"}]}, {"smiles": "CCOC(=O)C(=O)CCc1ccccc1", "values": [{"measurement": "Potency", "setting": "[1]", "value": "inactive"}, {"measurement": "Potency", "setting": "[2]", "value": "inactive"}, {"measurement": "Potency", "setting": "[3]", "value": "inactive"}, {"measurement": "Potency", "setting": "[4]", "value": "inactive"}, {"measurement": "Potency", "setting": "[7]", "value": "inactive"}, {"measurement": "Potency", "setting": "[6]", "value": "8.71 µM (active)"}]}, {"smiles": "CCCCCCCN", "values": [{"measurement": "Potency", "setting": "[1]", "value": "inactive"}, {"measurement": "Potency", "setting": "[2]", "value": "inactive"}, {"measurement": "Potency", "setting": "[3]", "value": "inactive"}, {"measurement": "Potency", "setting": "[4]", "value": "inactive"}, {"measurement": "Potency", "setting": "[7]", "value": "inactive"}, {"measurement": "Potency", "setting": "[6]", "value": "inactive"}]}, {"smiles": "CCCCCCCCCCCCN1CCCCCC1=O", "values": [{"measurement": "Potency", "setting": "[1]", "value": "inactive"}, {"measurement": "Potency", "setting": "[2]", "value": "inactive"}, {"measurement": "Potency", "setting": "[3]", "value": "inactive"}, {"measurement": "Potency", "setting": "[4]", "value": "inactive"}, {"measurement": "Potency", "setting": "[7]", "value": "21.7 µM (active)"}, {"measurement": "Potency", "setting": "[6]", "value": "inactive"}]}, {"smiles": "C[C@@H]1C[C@H]2O[C@@]3(O[C@@H]2C(C)(C)O)[C@H](O)[C@@]2(C)[C@@H]4CC[C@H]5C(C)(C)[C@@H](O[C@@H]6OC[C@@H](O)[C@H](O)[C@H]6O)CC[C@@]56C[C@@]46CC[C@]2(C)[C@@H]13", "values": [{"measurement": "Potency", "setting": "[1]", "value": "inactive"}, {"measurement": "Potency", "setting": "[2]", "value": "inactive"}, {"measurement": "Potency", "setting": "[3]", "value": "inactive"}, {"measurement": "Potency", "setting": "[4]", "value": "inactive"}, {"measurement": "Potency", "setting": "[6]", "value": "inactive"}]}, {"smiles": "CC(C)Cc1ccc(C(C)C(=O)OCc2ccccn2)cc1", "note": "(stereo unspecified)", "values": [{"measurement": "Potency", "setting": "[1]", "value": "inactive"}, {"measurement": "Potency", "setting": "[2]", "value": "inactive"}, {"measurement": "Potency", "setting": "[3]", "value": "inactive"}, {"measurement": "Potency", "setting": "[4]", "value": "inactive"}, {"measurement": "Potency", "setting": "[7]", "value": "inactive"}, {"measurement": "Potency", "setting": "[6]", "value": "7.76 µM (active)"}]}, {"smiles": "O=C1CCC(=O)O1", "values": [{"measurement": "Potency", "setting": "[1]", "value": "inactive"}, {"measurement": "Potency", "setting": "[2]", "value": "inactive"}, {"measurement": "Potency", "setting": "[3]", "value": "inactive"}, {"measurement": "Potency", "setting": "[4]", "value": "inactive"}, {"measurement": "Potency", "setting": "[7]", "value": "inactive"}, {"measurement": "Potency", "setting": "[6]", "value": "inactive"}]}, {"smiles": "CCCCC1=NC2(CCCC2)C(=O)N1Cc1ccc(-c2ccccc2-c2nn[nH]n2)cc1", "values": [{"measurement": "Potency", "setting": "[1]", "value": "inactive"}, {"measurement": "Potency", "setting": "[2]", "value": "29.8 µM (active)"}, {"measurement": "Potency", "setting": "[3]", "value": "inactive"}, {"measurement": "Potency", "setting": "[7]", "value": "inactive"}, {"measurement": "max activation", "setting": "[8]", "value": -1.35, "unit": "%"}, {"measurement": "Potency", "setting": "[9]", "value": "inactive"}, {"measurement": "Potency", "setting": "[10]", "value": "inactive"}, {"measurement": "Potency", "setting": "[5]", "value": "inactive"}, {"measurement": "Potency", "setting": "[6]", "value": "inactive"}]}, {"smiles": "O=C1c2ccccc2S(=O)(=O)N1CCCCN1CCN(c2ncccn2)CC1", "values": [{"measurement": "Potency", "setting": "[1]", "value": "inactive"}, {"measurement": "Potency", "setting": "[2]", "value": "inactive"}, {"measurement": "Potency", "setting": "[3]", "value": "inactive"}, {"measurement": "Potency", "setting": "[4]", "value": "inactive"}, {"measurement": "max activation", "setting": "[8]", "value": 0.873, "unit": "%"}, {"measurement": "Potency", "setting": "[5]", "value": "1.38 µM (active)"}]}, {"smiles": "CCCCO", "values": [{"measurement": "Potency", "setting": "[1]", "value": "inactive"}, {"measurement": "Potency", "setting": "[2]", "value": "inactive"}, {"measurement": "Potency", "setting": "[3]", "value": "inactive"}, {"measurement": "Potency", "setting": "[4]", "value": "inactive"}, {"measurement": "max activation", "setting": "[8]", "value": -3.27, "unit": "%"}]}]}
